Laboratory results as given in the supplement of paper PMC3334620.
Whole data set: some 33,000 sequences, median “E-score (-0.5 to 0.5)” near -0.0059, cut for the highest 2% near 0.26. This excerpt belongs to a sample that is enriched for the highest values.

The sequences below were run against T1, Cin5 (UniProt P40917) (assay: PBM E-score (8-mer binding enrichment) (E-score (-0.5 to 0.5)); higher = stronger / more preferred TF binding). Details: protein concentration: 100 nM; construct: GST-full length.
T1 sequence: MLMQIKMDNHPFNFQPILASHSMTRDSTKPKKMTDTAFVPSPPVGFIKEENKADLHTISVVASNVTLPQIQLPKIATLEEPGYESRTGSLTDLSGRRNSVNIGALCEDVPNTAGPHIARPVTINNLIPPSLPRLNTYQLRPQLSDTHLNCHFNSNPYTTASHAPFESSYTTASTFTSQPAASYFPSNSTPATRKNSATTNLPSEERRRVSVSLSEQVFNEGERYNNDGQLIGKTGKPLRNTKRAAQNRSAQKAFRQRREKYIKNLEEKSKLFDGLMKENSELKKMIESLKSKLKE
In short: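 PURExpress in vitro transcription/translation supplied GST-tagged yeast transcription factors, either full-length or DNA-binding domain. Applied at about 100-200 nM to universal all-10-mer Agilent arrays double-stranded by primer extension, the bound protein was detected with fluorescent anti-GST. E-scores, modified Wilcoxon-Mann-Whitney statistics, were given by the Universal PBM Analysis Suite to ungapped eight-base words pooled with their reverse complements after masliner normalisation.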

In order of rising “PBM E-score” value:
1. CGGGGGTC  -0.417
2. CTGGGACC  -0.316
3. AAGGGAGT  -0.285
4. GCTGGCCC  -0.269
5. CCTAGGGC  -0.254
6. CTGCCCAG  -0.249
7. CCTACCAC  -0.224
8. CGCATCGC  -0.195
9. AACCTCCG  -0.183
10. GCACCGGC  -0.178
11. CGTGCCTA  -0.177
12. AAAGGGCA  -0.174
13. CCTCCGAG  -0.16
14. ACGGTGCA  -0.139
15. ACCCTCAT  -0.136
16. ACAGGACG  -0.133
17. GCCGCGAA  -0.133
18. CTGTAGCA  -0.13
19. CAGTTGCA  -0.123
20. CCGTAAGA  -0.122
21. CGGGCCCC  -0.12
22. AGCTTCAG  -0.115
23. GCACTCCA  -0.111
24. GCTTCTAA  -0.109
25. GGAAACTA  -0.105
26. ATCCTCCC  -0.103
27. CCACATAG  -0.0996
28. CCTAGGTA  -0.0942
29. ACAATCGT  -0.0859
30. AGGGAGAC  -0.0805
31. GGCCCAAC  -0.0745
32. CCTGCAGC  -0.0691
33. CAGCAGAA  -0.0607
34. ATGCCCTA  -0.0594
35. CCCGATAA  -0.0584
36. CTACGAAA  -0.0568
37. CTTACCTC  -0.0461
38. AAAGATAG  -0.0374
39. GGCTGAGA  -0.0327
40. CTTGTTAA  -0.0283
41. CAGAGTAA  -0.0253
42. CTTGTTAC  -0.0236
43. GACGTACC  -0.0136
44. CATCGAAA  -0.0105
45. AAGCTAGA  -0.0103
46. GGTTGAAA  -0.00909
47. AGACGTCA  -0.00622
48. GTACGTAC  -0.00455
49. ACAGCGAA  -0.00314
50. ACTGATAC  -0.00272
51. AAGGATCG  0.00025
52. CTAAATCA  0.00062
53. CGCACGGC  0.001
54. AATGGCAC  0.00736
55. AACGATAG  0.0137
56. CCGGAGTC  0.014
57. ATACGAAT  0.0148
58. CTTCAAAA  0.0157
59. GAATCCTA  0.0175
60. AAGGTTAA  0.0178
61. AACGATAC  0.0238
62. CTAAGCGA  0.0261
63. ACTTTTCT  0.0353
64. CATGGCTA  0.037
65. ATCAATAG  0.0422
66. CTACAAAC  0.043
67. CTCTTACA  0.0444
68. AAACCATT  0.045
69. AATGGCAG  0.0479
70. GCCCAATA  0.0485
71. CTTGTTTC  0.0494
72. CCATAAAA  0.0525
73. ACAACTTG  0.0528
74. GGACGTCA  0.0529
75. AATGGCTC  0.0552
76. AGTATCCC  0.0604
77. GCTAAGCA  0.0676
78. CCGTAAAC  0.072
79. GTGTTGAA  0.0739
80. ATTGTTAA  0.0779
81. AGTTTGAA  0.0821
82. GAAGATTC  0.0827
83. GGAAGCGA  0.0828
84. ACAATCGA  0.0876
85. CAACATAG  0.0889
86. GGAATCAA  0.0945
87. CCACCGGA  0.0953
88. CTTCGTAA  0.0958
89. CCGTGTAC  0.102
90. ATCGGTGA  0.103
91. GGATTGAA  0.104
92. ATTGTTAG  0.109
93. TATCTCCA  0.112
94. ATTACCTG  0.113
95. ATACGTAG  0.116
96. CAACATAC  0.125
97. AAGCAGAT  0.128
98. AGTAATGA  0.13
99. GTTACCTA  0.131
100. TAGTAAAA  0.137
101. CATCATAA  0.139
102. ATTACCTC  0.142
103. GAAATCAC  0.149
104. GATGAGTA  0.152
105. GTTCGTAA  0.153
106. GGTAATGA  0.153
107. ATCCAGAG  0.161
108. AGTAATGG  0.162
109. TTAATCAA  0.166
110. GAAATCAA  0.167
111. ATTGTTTG  0.168
112. AACCCTTA  0.168
113. TCAATCAA  0.173
114. GCTTTGTA  0.174
115. CGATTTAG  0.182
116. ACAACTTA  0.184
117. ATAAATCA  0.185
118. AAAGATAC  0.186
119. ATTTCGAA  0.188
120. ATAAGCGC  0.188
121. AATCATAT  0.193
122. GAACATAA  0.198
123. AAACATAA  0.199
124. CCGTAATA  0.203
125. AAACTCAT  0.205
126. ATAAGCGG  0.206
127. AATCATAC  0.206
128. CACAACTA  0.211
129. GCTAATCA  0.212
130. CACGGAAA  0.224
131. GCGTAAGC  0.227
132. ATTAATCG  0.228
133. TAATAGTA  0.228
134. CTACGTAA  0.24
135. GATCATAA  0.241
136. AGTAATCC  0.243
137. AAGTAATA  0.247
138. CTAATCAC  0.248
139. CAGTAATA  0.254
140. CGAGATAA  0.255
141. GAGTAATA  0.26
142. AAGCAGAA  0.261
143. AGTAATCG  0.262
144. ATACGAAA  0.265
145. ATAAGCGA  0.267
146. TAGTAATA  0.27
147. TATCATAA  0.272
148. AATGGCTA  0.274
149. ATTGTTTC  0.275
150. ATTGTTAC  0.276
151. GTAAATCA  0.284
152. GTTGTTAA  0.284
153. AACGATAT  0.285
154. CAACATAA  0.286
155. GGTAATCA  0.289
156. AATCATAG  0.291
157. ACAACTTC  0.296
158. AAAGATAT  0.3
159. CTAATCAA  0.301
160. ATTCGTAA  0.304
161. AGTAATCA  0.312
162. TAACATAA  0.317
163. AATGGCAT  0.32
164. CTTACCTA  0.32
165. GTAATCAC  0.321
166. CCGTAATC  0.329
167. CCGTAAGC  0.332
168. ATTACCTA  0.349
169. GTAAGCGA  0.383
170. GTAATCAA  0.392
171. GTACGTAA  0.397
172. TGACGTCA  0.425
